TDP1 cell noCPT = qHTS for Inhibitors of human tyrosyl-DNA phosphodiesterase 1 (TDP1): qHTS in cells in absence of CPT; actives 15% (n = 420,000); DT40 Tdp1-/- hTDP1 cells, no CPT, ATP luminescence, 48 h; Potency, µM (highest dose often 46.2 µM), without a hit: at the highest dose activity change, negative = growth inhibition, actives largely listed as inhibitors; AID 686978, 2013; also: potency is read from the fitted curve at half-maximal effect; nearly all actives have a fitted effect of over 55% in size
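A cellular qHTS used chicken DT40 cells lacking endogenous Tdp1 but carrying stably transfected human TDP1. Compounds were applied without camptothecin, and cell growth kinetics were judged by ATP-dependent luminescence after ≥48 hr.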
TDP1 cell CPT = DT40-hTDP1 cell growth loss with CPT. chicken DT40 Tdp1-/-;hTDP1 cells + 20 nM CPT, ATP luminescence, 48 h. Potency, µM (series often up to 46.2 µM), inactives show at the top dose activity change, negative = growth inhibition, most hits filed as inhibitors. actives 12% (n = 420,000). AID 686979; also: potency is read from the fitted curve at half-maximal effect; nearly all actives have a fitted effect of over 55% in size
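Chicken DT40 Tdp1-/- cells complemented with human TDP1, 400 cells/well, exposed to compounds plus 20 nM camptothecin for at least 48 h at 37 C; viability read as ATP content by CellTiter-Glo luminescence.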
uPA surface inh = blocks generation of uPA at the cell surface | actives 0.31% (n = 330,000) | cell surface uPA generation assay, qHTS | Potency, µM (top dose mostly 38.3 µM), without a hit: at the highest dose activity change, negative = inhibition, actives largely listed as inhibitors; active = well fitted inhibition curve with a large enough effect; inconclusive = small, poorly fitted or top-dose-only effect; inactive = no such curve, though single readings can be large or run the other way; tested in mouse RAW 264.7 cells; also: potency is read from the fitted curve at half-maximal effect; nearly all actives have a fitted effect of over 55% in size
HT1080NT lethal = kills 2HG-producing HT-1080-NT fibrosarcoma cells; Potency, µM (series often up to 46.1 µM), inactives show at the top dose activity, negative = less viability, actives largely listed as cytotoxic; AID 686970; actives 1.6% (n = 360,000); HT-1080-NT fibrosarcoma viability, CellTiter-Glo ATP luminescence, 48 h;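 also: NT is the 2HG producing partner of a matched IDH1 knockdown line; potency is read from the fitted curve at half-maximal effect; 0% = DMSO-treated cells and -100% = media-only wells without cells; nearly all actives have a fitted effect of over 55% in size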
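A 48-hour cytotoxicity screen used HT-1080-NT cells plated 2 hours before compound delivery. ATP-based CellTiter-Glo luminescence measured viability, normalized to DMSO and no-cell controls.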
IL1B secr inh = blocks inflammasome-driven IL-1 beta release; THP-1 LPS/ATP IL-1B secretion, AlphaLISA, 16 h; stronger effect = lower value; activity change, % at 57.5 µM; actives 4.7% (n = 360,000); in the data active = activity change below about -50%; inconclusive = mostly about -30% to -49%
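THP-1 cells pretreated 1 hr with compounds (up to 57.5 uM final), then stimulated with LPS (250 ng/mL final) plus ATP (1.25 mM final); secreted IL-1B measured by AlphaLISA after 16 hr, decreased signal indicating inhibition.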
HT1080 IDH1KD tx = kills HT-1080 cells with IDH1 knockdown; HT-1080 IDH1 knockdown viability, ATP luminescence, 48 h; Potency, µM (highest dose often 46.1 µM), inactives show at the top dose activity, negative = toxicity, most hits filed as cytotoxic; AID 686971; actives 2% (n = 360,000);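 also: potency is read from the fitted curve at half-maximal effect; 0% = DMSO wells and -100% = cell-free medium wells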
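Luminescent ATP read-out (CellTiter-Glo, 10 min at room temperature) after 48 h compound exposure at 37 °C gave viability of IDH1-knockdown HT-1080 cells. Activity was normalised to DMSO and cell-free wells, then fitted as concentration-response curves.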
Active calls of the source: *; i = inactive; ? = inconclusive; nt = no result shown; [ ] = another dose, or the depositor's remark. Compounds with a hit are over-represented: about 19% of the library has one in this group of screens. Unless noted, calls follow the shape of the dose curve; as a rule, active = well fitted curve in the direction sought with a large enough effect; inconclusive = small, poorly fitted or top-dose-only effect, or another doubt; inactive = no such curve, though single readings can be large; an effect the other way counts as inactive or inconclusive. Unless noted, % is scaled to controls: 0 for no effect and ±100 for the full control effect.

SMILES	TDP1 cell noCPT	TDP1 cell CPT	uPA surface inh	HT1080NT lethal	IL1B secr inh	HT1080 IDH1KD tx
CN(C)c1ncc2nc(CCc3ccccc3)c(=O)n(CCC#N)c2n1	-29%	8%	nt	nt	nt	nt
Cc1ccc(C(=O)Cc2ccccc2)o1	-1%	-16%	4%	2%	12	4%
COc1ncc2nc(-c3cc(F)cc(F)c3)c(=O)n(CCC#N)c2n1	-24%	-1%	nt	nt	nt	nt
COc1ccccc1-c1cc(C(F)(F)F)nc(S(=O)(=O)CCCC(=O)NC(C)C)n1	3.3µM*	2.3µM*	-13%	5.8µM*	-98*	5.8µM*
COc1ccc(S(=O)(=O)N(CC(C)C)CC(C)C)c2cccnc12	?	?	10%	0%	-9	-2%
CC(Sc1nc(NCc2ccccc2)nc(N(C)C)n1)C(=O)Nc1ccccc1 (configuration not stated)	21µM*	23µM*	nt	?	0	?
CCn1c(=O)n(CC)c2cc(N3CCCC3)c(NC(=O)c3ccccc3OC)cc21	5.8µM*	6.5µM*	4%	?	-53*	?
O[C@@H](c1ccccc1)C1CCN(CCc2ccccc2)CC1	-23%	-9%	nt	nt	nt	nt
CCN1CCN(S(=O)(=O)c2ccc(Cl)c(C(=O)N(C)CCOc3ccc(Cl)cc3)c2)CC1	15µM*	18µM*	-30%	?	-29	?
O=Cc1cccc(Oc2ncccn2)c1	1%	1%	0%	8%	28	4%
Cc1ccc(-c2c3c(nc4sc(C(N)=O)c(N)c24)CCC3)cc1	?	?	7%	-21%	-19	?
Cc1ccc(NC(=O)c2ccc(F)cc2)cc1S(=O)(=O)N1CCCCCC1	-29%	?	-1%	-16%	?	-13%
O=S(=O)(Nc1nc2ccccc2nc1Nc1ccc2c(c1)OCO2)c1ccc(F)cc1	13µM*	18µM*	2%	4%	15	1%
Cc1ccc(C(C)C)c(OCc2ccc(C(=O)N/N=C/c3ccc(O)c(O)c3)cc2)c1	2.1µM*	2.3µM*	-11%	-26%	-100*	?
CN(C(=O)COC(=O)c1ccc(-c2ccc(O)cc2)cc1)C1CCS(=O)(=O)C1 (configuration not stated)	12%	-7%	-4%	6.5µM*	1	18µM*
Cc1cc(-c2ccc(S(=O)(=O)Nc3ccc(Cl)cc3)cc2)on1	18µM*	16µM*	nt	nt	nt	nt
COc1ccc(CN2CCc3c([nH]c4ccccc34)C2)c(OC)c1C	?	?	2%	?	-89*	15µM*
C=CCNc1ncnc2c1ncn2[C@H]1CN(Cc2cccc3ccccc23)C[C@@H](CO)O1	?	?	nt	-10%	-1	1%
Cc1cccc(NC(=O)c2ccc(-c3nc(CSc4ccccc4)c(C)o3)cc2)c1C	?	5.2µM*	nt	nt	nt	nt
CCN1CCN(C(=O)C(C)Oc2ccc(S(=O)(=O)N3CCCC3)cc2C(N)=O)CC1 (configuration not stated)	0%	0%	12%	-1%[9.24 µM]	-4	11%
Cn1c(N2CCCC2)nc2c1c(=O)n(Cc1ccc(Cl)cc1)c(=O)n2C	?	?	2%	-12%	-17	-8%
CC(C)N1CCc2c(sc(NC(=O)c3ccc(C(=O)c4ccccc4)cc3)c2C(N)=O)C1	23µM*	?	-2%	21µM*	-98*	18µM*
Cc1cc(/C=N/Nc2ccc([N+](=O)[O-])cn2)c(C)n1-c1ccc(C(=O)O)cc1	-28%	-9%	7%	-9%	0	-19%
CC1(C)CC(=O)C(C(c2cc([N+](=O)[O-])ccc2Cl)C2C(=O)CC(C)(C)CC2=O)C(=O)C1	5.8µM*	?	-4%	-2%	41	5%
O=C(NC1CCCCC1)C(c1ccncc1)N(Cc1ccc(F)cc1)C(=O)c1ccccn1 (configuration not stated)	-8%	11%	-13%	0%	-3	-10%
SMILES	TDP1 cell noCPT	TDP1 cell CPT	uPA surface inh	HT1080NT lethal	IL1B secr inh	HT1080 IDH1KD tx
O=C(N/N=C/c1ccc([N+](=O)[O-])o1)c1cn(-c2ccccc2)nc1-c1ccc(Cl)cc1	?	?	19%	2%	5	2%
O=c1[nH]c2ccc(NCc3ccc(-c4ccccc4F)o3)cc2[nH]1	18µM*	23µM*	nt	nt	nt	nt
Cc1cccc(NC(=O)c2sc(Cl)nc2C)c1C	-17%	-14%	9%	-3%	4	1%
COCCOC(=O)c1c(C)nc(SCC(=O)Nc2ccc(C)cc2)c(C#N)c1-c1ccco1	?	?	0%	4%	-4	2%
CCc1ccc(-c2cc(C(=O)Nn3cnnc3)c3ccccc3n2)cc1	13µM*	7.3µM*	?	10µM*	26	14µM*
COc1ccc(-c2cc(C)no2)cc1S(=O)(=O)N1CCN(c2cccc(C)c2)C(C)C1 (configuration not stated)	23µM*	16µM*	?	?	-12	?
O=C(NCc1ccccc1)C(c1ccccc1)n1c(=O)c(-c2cc3ccccc3[nH]2)nc2ccccc21 (configuration not stated)	21µM*	?	nt	?	16	?
CCOc1ccc(CNC(=O)c2ccc3nc(C(C)C)oc3c2)cc1	-15%	-4%	nt	nt	nt	nt
CC(C)(C)c1ccc(-c2csc(NNC3=NCCCCC3)n2)cc1	-90%	?	nt	-2%	-61*	?
O=C(/C=C/C(=O)Oc1ccccc1C(=O)O)Oc1ccccc1C(=O)O	1%	-23%	nt	nt	nt	nt
C=C(C)CSc1nc2sc3c(c2c(=O)n1-c1ccccc1)CC(C(C)C)OC3 (configuration not stated)	2%	-21%	nt	nt	nt	nt
N#CCc1ccc(OC(=O)c2ccncc2)cc1	-9%	-9%	-1%	-1%	4	1%
COc1ccc(CN(C(=O)c2ccccc2F)C2CCS(=O)(=O)C2)cc1 (configuration not stated)	-11%	-2%	nt	nt	nt	nt
Cc1[nH]n(-c2ccc(Cl)cc2)c(=O)c1/C=N/c1nnc(-c2ccccc2)s1	16µM*	?	0%	-22%	26	-25%
CN(C(=O)c1ccc(NC(=O)Cc2ccc(NC(=O)C3CCN(C(=O)C4CCCCC4)CC3)cc2)cc1)C1CCCC1	21µM*	?	12%	-5%	93	?
Cc1cnc(SCCN2CCOCC2)nc1C1CCCN(C(=O)c2cccc3c(C)c(C)[nH]c23)C1 (configuration not stated)	16µM*	0%[9.04 µM]	nt	nt	nt	nt

Bioassay records deposited in PubChem by National Center for Advancing Translational Sciences (NCATS).
